Screening data (PubChem BioAssay)
Compounds with a hit are over-represented: about 17% of the library has one in this group of screens.
TDP1 cell noCPT = qHTS for Inhibitors of human tyrosyl-DNA phosphodiesterase 1 (TDP1): qHTS in cells in absence of CPT. DT40 Tdp1-/- hTDP1 cells, no CPT, ATP luminescence, 48 h. Potency, µM (series often up to 46.2 µM), most hits filed as inhibitors. 420,000 compounds, 15% hits. AID 686978, 2013; note: nearly all actives have a fitted effect of over 55% in size
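Readout: luminescence from CellTiter-Glo after 30 min in the dark at RT. Cells: DT40 Tdp1-/- with stable hTDP1, 400/well. Exposure: compounds alone, ≥48 hr, 37 °C.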
TDP1 block = inhibitors of human tyrosyl-DNA phosphodiesterase TDP1; Q9NUW8; recombinant TDP1, AlphaScreen DNA substrate cleavage; Potency, µM (top dose mostly 130 µM), hits mostly inhibitors; 350,000 compounds, 0.28% hits; note: nearly all actives have a fitted effect of over 40% in size
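Recombinant human Tdp1 (E. coli-expressed, 1 nM final) preincubated with compounds 15 min at room temperature, then 5'-biotin/3'-phosphotyrosine-FITC DNA substrate (15 nM final) added for 5 min. AlphaScreen beads (10 ug/ml final) added 10 min; cleavage lowers signal.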
DT40 TDP1 CPT = DT40-hTDP1 cell growth loss with CPT | AID 686979 | Potency, µM (highest dose often 46.2 µM), actives largely listed as inhibitors | chicken DT40 Tdp1-/-;hTDP1 cells + 20 nM CPT, ATP luminescence, 48 h | 420,000 compounds, 12% hits; note: nearly all actives have a fitted effect of over 55% in size
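Cell growth measured by CellTiter-Glo luminescence after a minimum 48 h, 37 C compound exposure with 20 nM CPT in Tdp1-knockout DT40 cells stably expressing hTDP1, seeded 400/well; qHTS titration format.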
ClpP mod = qHTS Assay for Activators of ClpP | 340,000 compounds, 1.9% hits | AID 651965, 2013 | Potency, µM (top dose mostly 57.5 µM) | ATP-dependent Clp protease proteolytic subunit (Bacillus subtilis (strain 168)), P80244 | purified B. subtilis ClpP, FRET peptide cleavage, 20 min; active = well fitted falling curve with a large enough effect; inconclusive = small, poorly fitted or top-dose-only effect; inactive = no such curve, though single readings can be large or run the other way; note: the source files actives as falling curves though it sought activators and does not explain the sign; nearly all actives have a fitted effect of over 65% in size
Target sequence (P80244 whole entry, looked up): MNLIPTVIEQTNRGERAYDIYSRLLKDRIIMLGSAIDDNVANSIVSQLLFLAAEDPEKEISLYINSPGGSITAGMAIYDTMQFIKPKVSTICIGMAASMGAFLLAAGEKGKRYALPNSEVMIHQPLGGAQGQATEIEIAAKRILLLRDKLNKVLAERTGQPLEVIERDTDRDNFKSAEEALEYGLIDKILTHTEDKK
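Purified B. subtilis ClpP, 10 microg/mL final in Tris/HCl pH8 with KCl, BSA, glycerol and Tween-20, cleaved an Abz/nitrotyrosine-quenched decapeptide. Fluorescence (ex 320, em 430) was read at 0 and 20 min at room temperature. Delta was normalized to 5.8 microM ADEP and DMSO/no-enzyme controls.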
Large screens that a line does not name were inactive. Unless noted, calls come from the whole dose curve; as a rule, active = well fitted curve in the direction sought with a large enough effect; inconclusive = small, poorly fitted or top-dose-only effect, or another doubt; inactive = no such curve, though single readings can be large; an effect the other way counts as inactive or inconclusive.

Cc1ccc(NC(=O)CN(C)C(=O)c2cc(S(=O)(=O)N(C)C)ccc2N2CCCC2)cc1	DT40 TDP1 CPT inconclusive
CC(C)(C)CC(C)(C)c1ccc(O)c(CN2CCN(CCC#N)CC2)c1	TDP1 cell noCPT 23.1µM, DT40 TDP1 CPT inconclusive
CC(C)(C)C(=O)N1CCC2CC1c1cc(-c3ccc4c(c3)OCO4)ccc12 (stereo not given)	TDP1 cell noCPT 23µM, DT40 TDP1 CPT inconclusive (no result: TDP1 block)
COCc1ccc(CN2Cc3cc(Cl)ccc3OC(C)C2)o1 (stereo not given)	none (no result: TDP1 block, ClpP mod)
COCc1cc(=O)n2[nH]c(C)cc2n1	ClpP mod 18µM
CCOc1cccc(N(C(=O)C2COc3ccccc3O2)C(C(=O)NC2CCCCC2)c2ccc(O)cc2)c1 (stereo not given)	TDP1 cell noCPT inconclusive
CCc1cc(=O)oc2c(C)c(OC(C)C(=O)NCC3CCC(C(=O)O)CC3)ccc12 (stereo not given)	none (no result: TDP1 block)
CCOc1cccc(N(C(=O)Cc2cccs2)C(C(=O)NC2CCCCC2)c2cccn2C)c1 (stereo not given)	TDP1 cell noCPT 16µM, DT40 TDP1 CPT 16µM
CC[N+]1(C)CCC(O)(c2ccc(OC)cc2)C(C(=O)c2ccc(OC)cc2)C1 (stereo not given)	TDP1 cell noCPT 0.92µM, DT40 TDP1 CPT 0.65µM (no result: TDP1 block)
COc1cc(NC(=O)Nc2ccccc2)c(OC)cc1NC(=O)CN1CCCCC1	TDP1 cell noCPT inconclusive, DT40 TDP1 CPT inconclusive
COc1ccc(/C(O)=C2/C(=O)C(=O)N(c3ccccn3)C2c2ccc(F)cc2)cc1 (stereo not given)	none (no result: TDP1 block)
OC(c1cccc(F)c1)c1ncc(-c2ccc(C(F)(F)F)cc2)[nH]1 (stereo not given)	TDP1 cell noCPT 16.4µM, DT40 TDP1 CPT inconclusive (no result: TDP1 block)
CCCCc1nc(NCCNC(=O)c2ccco2)c(C#N)c2c1CSC(C)(C)C2	TDP1 cell noCPT 23.1µM, DT40 TDP1 CPT 29.1µM, ClpP mod 25.1µM
CCC(=O)N1CCc2cc(S(=O)(=O)CCC(=O)NCc3ccccc3Cl)ccc21	DT40 TDP1 CPT inconclusive
N=C(N)n1cccn1	none (no result: TDP1 block, ClpP mod)
CNC(=O)CSc1nc2ccccc2c(=O)n1C1CCCCC1	TDP1 cell noCPT inconclusive
O=C(N/N=C/c1ccc(Br)s1)c1cccc([N+](=O)[O-])c1	TDP1 cell noCPT inconclusive, DT40 TDP1 CPT inconclusive (no result: TDP1 block)
CN(CC(=O)NCCC1=CCCCC1)S(=O)(=O)c1ccc2c(c1)c(=O)n(C)c(=O)n2C	TDP1 cell noCPT inconclusive, DT40 TDP1 CPT 8.2µM
CCOC(=O)[C@]12CCC=C1N(CCC1=CCCCC1)C(=O)[C@H](CC(=O)NCCCCc1ccccc1)C2	TDP1 cell noCPT 20.6µM, DT40 TDP1 CPT inconclusive (no result: TDP1 block)
C=C1C(=O)OCC2C(C(=O)O)=CC3C(C)C(C)=CC123 (stereo not given)	TDP1 cell noCPT 18µM, DT40 TDP1 CPT 18µM (no result: TDP1 block)
Cc1ccc(CCNC(=O)c2c(C)oc3nc(C)nc(N4CCOCC4)c23)cc1	TDP1 cell noCPT inconclusive, DT40 TDP1 CPT inconclusive
CC1(c2ccccc2)NC(=O)N(CC(=O)Nc2ccc(N3CCOCC3)cc2)C1=O (stereo not given)	DT40 TDP1 CPT inconclusive
Clc1ccc(OCc2nnc(SCc3nc4ccccc4[nH]3)n2Cc2ccco2)cc1	TDP1 cell noCPT 21µM, DT40 TDP1 CPT 21µM
CCN(C(=O)CN(C)S(=O)(=O)c1ccc2c(c1)c(=O)n(C)c(=O)n2C)c1ccc(OC)cc1	TDP1 cell noCPT 23µM
Cc1ccc(S(=O)(=O)NCCC(=O)N2CCN(C/C=C/c3ccccc3)CC2)cc1	TDP1 cell noCPT 14.6µM, DT40 TDP1 CPT inconclusive
CCOc1ccccc1N(CC(=O)Nc1cccnc1)S(C)(=O)=O	none
N#Cc1nc(NCC(F)F)nc(Nc2cc(F)cc(F)c2)n1	none (no result: TDP1 cell noCPT, DT40 TDP1 CPT, ClpP mod)
Cc1cc(C)c(S(=O)(=O)NCCSCc2ccco2)c(C)c1	TDP1 cell noCPT inconclusive, DT40 TDP1 CPT inconclusive
Cc1cccc(NC(=O)C2CCCN(S(=O)(=O)c3ccc4c(c3)oc(=O)n4C)C2)c1C (stereo not given)	none
CCOC(=O)C(CC)n1cnc2c(nnn2-c2cccc(OC)c2)c1=O (stereo not given)	none (no result: TDP1 block)
O=S(=O)(NCC(c1ccco1)S(=O)(=O)c1cccs1)c1ccc(Cl)cc1 (stereo not given)	TDP1 cell noCPT inconclusive, DT40 TDP1 CPT inconclusive
COc1ccc(NC(=O)CN(C)Cc2cccs2)cc1Cl	TDP1 cell noCPT inconclusive, DT40 TDP1 CPT inconclusive (no result: ClpP mod)
CCN(C(=O)COC(=O)c1cc(=O)[nH]c2ccccc12)C1CCS(=O)(=O)C1 (stereo not given)	ClpP mod inconclusive (no result: TDP1 block)
NS(=O)(=O)c1ccc(CCNC(=O)c2cc(-c3ccc(Br)cc3)nc3ccccc23)cc1	TDP1 cell noCPT 8.2µM, DT40 TDP1 CPT 9.2µM
N#C/C(=N\Nc1ccc(Cl)cc1)C(=O)c1ccsc1	TDP1 cell noCPT 23µM, DT40 TDP1 CPT 16µM (no result: ClpP mod)
